Results filed as inconclusive are left out. Active and inactive are the calls of the source. Calls come from the whole dose curve.
Experiment: qHTS assay to identify small molecule antagonists of the estrogen receptor alpha (ER-alpha) signaling pathway using the BG1 cell line (AID 743080);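 note: BG1 cells stimulated with 17beta-estradiol alongside compound; nearly all actives have a fitted effect of over 25% in size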
Conditions: BG1Luc4E2 ERE-luciferase antagonist mode, luminescence; series mostly up to 70.3 µM; activity change, negative = inhibition: at the top concentration
In short: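 Seeding, 24 h rest, compound transfer from DMSO, 17beta-estradiol addition, 21.5 h incubation, CellTiter-Fluor (30 min, 37 C), then ONE-Glo (30 min, room temperature): this sequence was run on BG1-Luc-4E2 reporter cells.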
% is set by controls: 0 for no effect and ±100 for the full control effect.

| SMILES | activity change, negative = inhibition | Potency |
| --- | --- | --- |
| CCCCCCCCCCCCCCC1CO1 (stereo not given) | 0.156% (inactive) | – |
| O=C(C(=O)c1ccc(Br)cc1)c1ccc(Br)cc1 | 3.17% [at 32.5 µM] (inactive) | – |
| C=C(C)C(=O)OCCN(C)C | -0.346% [at 95 µM] (inactive) | – |
| CC(=O)N(O)CCCCCNC(=O)CCC(=O)N(O)CCCCCNC(=O)CCC(=O)N(O)CCCCCN | 7.55% [at 32.5 µM] (inactive) | – |
| Nc1nc(N)c2nc(CNc3ccc(C(=O)N[C@@H](CCC(=O)O)C(=O)O)cc3)cnc2n1 | -3.97% (inactive) | – |
| O=C(NN1CCCC1)NS(=O)(=O)c1ccc(Cl)cc1 | -1.13% (inactive) | – |
| N[C@H]1C(O)O[C@H](CO)[C@H](O)[C@@H]1O (stereo not given in full) | 4.71% (inactive) | – |
| C=CC[N+]1([C@H]2C[C@H]3[C@@H]4CC[C@H]5C[C@H](OC(C)=O)[C@@H](N6CCCCC6)C[C@]5(C)[C@H]4CC[C@]3(C)[C@H]2OC(=O)CC)CCCCC1 | 10.3% (inactive) | – |
| OCC1CC2CC1C1CCC(CO)C21 (stereo not given) | -10.1% (inactive) | – |
| Cn1c(=O)c2c(ncn2CC(O)CO)n(C)c1=O (stereo not given) | -1.34% [at 32.5 µM] (inactive) | – |
| CCOC(=O)CC(=O)c1cc(F)c(Cl)nc1Cl | 7.37% [at 95 µM] (inactive) | – |
| O=C(O)COC(=O)Cc1ccccc1Nc1c(Cl)cccc1Cl | 1.37% [at 32.5 µM] (inactive) | – |
| CCCCCCCCCCCCCCCBr | 3.5% (inactive) | – |
| N#CCc1cccc(C(F)(F)F)c1 | -4.73% (inactive) | – |
| CCCCOC(O)CC (stereo not given) | -1.55% (inactive) | – |
| C[C@H](CCC(=O)O)[C@H]1CC[C@H]2[C@@H]3[C@H](O)C[C@@H]4C[C@H](O)CC[C@]4(C)[C@H]3CC[C@]12C | – | inactive |
| CC[C@H](C)[C@H](N)C(=O)O | -3.23% (inactive) | – |
| CC(C)NCC(O)COc1ccc(CC(N)=O)cc1 (stereo not given) | 0.693% (inactive) | – |

| SMILES | activity change, negative = inhibition | Potency |
| --- | --- | --- |
| COCCOCCOCCOCCOC | 2.23% (inactive) | – |
| C=C(C)C(=O)OC(C)C | -6.61% (inactive) | – |
| N#CCCNCCC#N | 11.2% [at 95 µM] (inactive) | – |
| NCCCOCCOCCOCCCN | 0.542% (inactive) | – |
| CC(=O)NCCCS(=O)(=O)O | – | inactive |
| Cc1ccc(C(N)=O)cc1N | 1.61% (inactive) | – |
| O=C(O)C1CCC(C(=O)O)CC1 (stereo not given) | -5.52% (inactive) | – |
| Cc1ccccc1N=Nc1ccc(N=Nc2c(O)ccc3ccccc23)c(C)c1 | -16.9% (inactive) | – |
| CCOC(=S)SSC(=S)OCC | – | inactive |
| CCCCCCCCCO | 6.18% (inactive) | – |
| CN(C)CCCOc1nn(Cc2ccccc2)c2ccccc12 | -5.12% [at 32.5 µM] (inactive) | – |
| CCOC(=O)CC(C)C | 2.7% (inactive) | – |
| FC(F)(F)C(F)(F)C(F)(F)C(F)(F)C(F)(F)C(F)(F)CCI | -0.499% (inactive) | – |
| CC(C(=O)O)c1ccc(-c2ccccc2)c(F)c1 (stereo not given) | – | inactive |
| CCCc1ccccc1 | 9.12% (inactive) | – |
| Cc1ncsc1CCO | 0.147% (inactive) | – |
| N=C(N=C(N)N)N1CCOCC1 | -0.263% [at 32.5 µM] (inactive) | – |

— PubChem BioAssay (Tox21)
